TMEM16A inh: mouse TMEM16A channel inhibition, primary screen; AID 588511; HEK293 TMEM16A/YFP iodide influx fluorescence, ionomycin; 310,000 tested, 1.2% active; normalized B-score (activity score, 25-100; higher = stronger inhibition) at 10 µM; Q8BHY3;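 active = ratio plate-corrected score three or more library SD toward inhibition, starting fluorescence score within five deviations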;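 note: score derived from kinetic fluorescence span divided by baseline fluorescence per well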
CHT PAM: human CHT allosteric activation. Q9GZV3. CHT-expressing cells, membrane potential dye, choline EC20; hits give high values; LV-AA mutant CHT in HEK293 cells. B-score at 10 µM. 310,000 tested, 0.49% active;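 active = initial fluorescence not abnormally high and integrated response B-score, plate-corrected, over 3 SD above library mean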
TMEM16A act: activators or potentiators of mouse TMEM16A chloride channel; Q8BHY3; HEK293 TMEM16A/YFP-H148Q/I152L, iodide quench fluorescence; hits give low values; B-score at 10 µM; 340,000 tested, 0.3% active;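 active = fluorescence-ratio B-score plate-corrected deviation score at least 3 library SD below zero, with starting fluorescence score within 5 deviations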;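 note: channel opened by trigger with iodide after compound preincubation; score built on the fluorescence ratio of max minus min over baseline; more negative score means more quench and so TMEM16A activation or potentiation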
Kir21 block: Kir2.1 (mouse) channel inhibition. P35561. B-score at 10 µM. AID 1672. 310,000 tested, 0.85% active. HEK293-Kir2.1, FluxOR thallium flux fluorescence; hits give low values;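 active = fluorescence ratio B-score at or below minus 3 SD of library scores, with starting-brightness B-score within 2 SD, cut at about -4.2 in these data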;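 note: channel flux triggered by added potassium and thallium sulfate stimulus; B-score of peak minus minimum fluorescence over baseline after thallium stimulus; more negative B-score means stronger Kir2.1 block with less thallium influx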
Target sequence (P35561 whole entry, looked up): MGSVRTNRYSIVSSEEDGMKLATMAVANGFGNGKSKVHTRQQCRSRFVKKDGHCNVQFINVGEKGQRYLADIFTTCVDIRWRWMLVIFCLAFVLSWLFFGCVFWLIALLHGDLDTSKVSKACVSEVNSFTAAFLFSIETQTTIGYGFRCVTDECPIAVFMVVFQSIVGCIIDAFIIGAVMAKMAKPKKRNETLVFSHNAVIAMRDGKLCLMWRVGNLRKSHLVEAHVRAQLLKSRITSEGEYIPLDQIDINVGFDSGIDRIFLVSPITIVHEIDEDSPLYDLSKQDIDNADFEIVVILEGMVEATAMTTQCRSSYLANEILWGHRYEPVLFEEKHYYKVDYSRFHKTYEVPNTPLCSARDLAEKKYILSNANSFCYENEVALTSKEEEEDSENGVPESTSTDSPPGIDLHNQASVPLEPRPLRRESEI
CHT inh: inhibitors of human choline transporter CHT; Q9GZV3; CHT-expressing cells, membrane potential dye, choline response; hits give low values; B-score at 10 µM; 310,000 tested, 0.86% active; AID 488975;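 active = B-score over 3 SD under the library average, and starting fluorescence ratio not unusually high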;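 note: choline stimulus applied at its EC90 after an EC20 pre-addition; B-score computed on integrated fluorescence ratio after choline addition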
Rce1 inh: yeast Ras-converting enzyme inhibition. calls only. yeast membranes, quenched prenylated peptide cleavage fluorescence. 290,000 tested, 0.27% active. Q03530;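 active = fall in fluorescence gain of 50% or more versus controls, with final raw signal at or below 3038400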;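 note: plate controls were neutral control wells for no effect and wells lacking membranes for full effect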
TMEM16A reconf: re-confirmation of mouse TMEM16A chloride channel inhibitors; shares compounds with TMEM16A inh; HEK293 TMEM16A/YFP-H148Q, iodide quench fluorescence; ionomycin added to raise cell calcium; inhibition, % at 10 µM; 2,300 tested, 39% active; AID 652189;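 active = mean duplicate percent inhibition, scaled so buffer wells are 0 and the reference blocker 100, over three buffer SD above buffer mean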
TMEM16A Ca cntr: alters calcium mobilization in TMEM16A HEK293 cells, counter-screen; shares compounds with TMEM16A inh; calcium response (% of ionomycin), % at 10 µM; TMEM16A/YFP HEK293, Fluo4 calcium mobilization; 2,300 tested, 2% active;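 active = duplicate-averaged calcium signal over 20% of the ionomycin maximum, relative to buffer baseline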;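 note: each well's signal is peak minus trough fluorescence divided by its pre-addition baseline; 0% = buffer wells and 100% = ionomycin wells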
Parental YFP cnt: parental YFP-HEK293 iodide quench counter-screen activity; shares compounds with TMEM16A inh; ionomycin; YFP ratio F(max-min)/F0 at 10 µM; 2,300 tested, under 10 active; AID 652233;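 active = yellow fluorescent protein signal ratio exceeding the buffer control mean by over 5 SD of those controls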;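 note: ratio is mean of duplicate wells from kinetic YFP trace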
ClC-1 inh: blocks the rat ClC-1 voltage-dependent chloride channel | shares compounds with TMEM16A inh | CHO ClC-1-YFP, iodide influx fluorescence quench; iodide control reads 0, buffer control 100 | ratio percent, % at 10 µM | 2,300 tested, under 10 active;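 active = duplicate-mean ratio percent above the mean of iodide-only control wells, which defines zero, plus 5 of their SD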;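 note: higher percent means stronger block of ClC-1 iodide influx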
The depositor's hits bear a star; i = inactive; . = no result shown. Sampled rows, rich in hits. Any-hit rate of the full collection: about 3.2%.

SMILES	TMEM16A inh	CHT PAM	TMEM16A act	Kir21 block	CHT inh	Rce1 inh	TMEM16A reconf	TMEM16A Ca cntr	Parental YFP cnt	ClC-1 inh
Nc1cc(S(=O)(=O)N2CCCCC2)ccc1Oc1ccccc1	25*	i	i	0.64	i	i	16.5%*	i	-1.04	-9.0
NC(CCCCCP(=O)(c1ccccc1)c1ccccc1)C(=O)O (configuration not stated)	i	i	.	1.12	i	i	.	.	.	.
O=C(O)C(O)C(O)c1nc2ccccc2[nH]1 (configuration not stated)	i	i	i	0.02	i	i	.	.	.	.
COc1ccccc1NS(=O)(=O)c1cccc(C(=O)NC2CCN(Cc3ccccc3)CC2)c1	100*	i	i	-0.26	i	i	56.5%*	i	-1.05	-27.0
COc1ccc(C(=O)Nc2nc(-c3cccs3)cs2)cc1	100*	i	i	0	i	i	23.5%*	i	-1.08	-16.5
COc1ccccc1C(=O)NCC(=O)NCCC(c1ccccc1)c1ccccc1	.	.	i	.	.	.	.	.	.	.
COc1ccc(NC(=O)c2sc3ncn(CC(=O)N4CCN(c5ccccn5)CC4)c(=O)c3c2C)c(OC)c1	25*	i	i	1.34	i	i	i	i	-1.01	-10.0
Cc1cccc(NC(=O)CCCC(=O)OC(C)C(=O)c2ccccc2)c1 (configuration not stated)	i	i	i	-0.73	i	.	.	.	.	.
Cc1oc2cc3oc(=O)c(CCC(=O)NC4CC4)c(C)c3cc2c1C	25*	i	i	-0.05	i	i	i	i	-0.781	-15.0
O=C(CSc1ncc(-c2ccccc2)n1-c1ccccc1)NCc1ccco1	25*	i	i	-1.91	i	i	i	i	-0.983	-8.5
CC1CCCN(C(=O)Cc2cn(Cc3cccc(Cl)c3)c3ccccc23)C1 (configuration not stated)	100*	i	i	-2.05	i	i	24.0%*	i	-1.11	-14.5
CCN(CC)S(=O)(=O)c1ccc(C(=O)Nc2ccc(Cc3ccncc3)cc2)cc1	100*	i	i	-0.18	i	i	27.5%*	i	-1.1	-21.0
CCC(C)NC(=O)[C@H]1N2C(=O)c3c(ccc(OC)c3OC)C2SC1(C)C (some centres not stated)	i	i	i	0	i	i	.	.	.	.
COc1ccc(NC(=O)c2ccc3nccnc3c2)cc1	100*	i	i	1.29	i	i	i	i	-1.09	-5.0
COc1ccc(S(=O)(=O)Nc2ccc3c(c2)n(C)c(=O)n3C)cc1F	i	i	i	-0.92	i	i	.	.	.	.
COc1ccc(CCNS(=O)(=O)c2ccc(OC)cc2)cc1	25*	i	i	-1.5	i	i	i	i	-0.776	-5.0
O=C(CSc1ccc(Cl)cc1)N1CCN(c2ccc(Cl)cc2[N+](=O)[O-])CC1	100*	i	i	-0.36	i	i	i	i	-1.13	-2.5
Cc1ccccc1S(=O)(=O)N1[C@@H](c2ccc(F)cc2)C(C(=O)O)=CC[C@H]1c1ccc(Cl)cc1	100*	i	i	.	i	.	28.0%*	i	-1.31	-39.0
Cc1ccc(NS(=O)(=O)c2cccc(C(=O)NC3CCN(Cc4ccccc4)CC3)c2)c(C)c1	.	.	i	.	.	.	.	.	.	.
O=C(CCc1ccccn1)N1CCCC(N2CCN(c3cccc(C(F)(F)F)c3)CC2)C1 (configuration not stated)	i	i	i	-0.37	i	i	.	.	.	.
CCOC(=O)N1CCC(N(CCN(C)C)C(=S)Nc2cc(Cl)ccc2C)CC1	i	i	i	0.31	i	i	.	.	.	.
CCCCCC(=O)Nc1ccc(Cc2ccncc2)cc1	i	i	i	0.95	i	i	.	.	.	.
COc1ccccc1CC(=O)N1CCC(n2nccc2NC(=O)C2CCOC2)CC1 (configuration not stated)	i	i	i	0.46	i	i	.	.	.	.
CCN(C(=O)Cc1c(C(=O)O)[nH]c2ccccc12)c1cc(OC)ccc1OC	100*	i	i	1.04	i	i	i	i	-1.07	-4.5
COC(=O)c1c(NC(=O)Cn2cnc([N+](=O)[O-])n2)sc2c1CCC(C)C2 (configuration not stated)	i	i	i	-0.06	i	i	.	.	.	.
SMILES	TMEM16A inh	CHT PAM	TMEM16A act	Kir21 block	CHT inh	Rce1 inh	TMEM16A reconf	TMEM16A Ca cntr	Parental YFP cnt	ClC-1 inh
CCN(CC)c1ccc(/C=C/C(=O)c2cccnc2)cc1	i	i	i	-1.25	i	.	.	.	.	.
CC(=O)c1c(C)nn(CC(O)COc2ccc3c(c2)CCC3)c1C (configuration not stated)	25*	i	i	1.85	i	i	i	i	-1.07	-6.5
O=C(Nc1cccc(Cl)c1)N1CCN(Cc2ccccc2)CC1	100*	i	i	1.86	i	i	i	i	-1.07	-8.0
CN(c1ccc(OCC(=O)NCc2cccnc2)cc1)S(=O)(=O)c1ccc(Cl)cc1	i	i	i	-3.52	i	i	.	.	.	.
CCC[N+](CC#CCO)(CC#Cc1ccccc1)CCC	i	i	i	0.01	i	i	.	.	.	.
Cc1ccc(S(=O)(=O)N2CCC[C@H]2C(=O)OCC(=O)Nc2ccc3c(c2)OCO3)cc1	.	.	i	.	.	.	.	.	.	.
Cc1ccnc(NC(=O)COc2ccc3oc4c(c3c2)CCCC4)c1	100*	i	i	0.21	i	i	i	i	-1.11	-2.5
Fc1ccccc1N1CCN(c2nc3ccccc3n3nnnc23)CC1	i	i	i	-0.04	i	i	i	i	-0.889	-6.0
Cc1ccc(NC(=O)Cc2ccccc2)cc1S(=O)(=O)N1CCOCC1	.	.	i	.	.	.	.	.	.	.
O=C1c2ccccc2C(=O)N1C/C=C/c1ccccc1	i	i	i	1.8	i	i	.	.	.	.
CCCOc1ccc(N2C(=O)CC(N(Cc3ccco3)C(=O)CCC(=O)O)C2=O)cc1 (configuration not stated)	i	i	i	-1.21	i	i	.	.	.	.

Compound activity as filed in PubChem.
